Measured values taken from PubChem BioAssay.

Target: Streptavidin (Streptomyces avidinii) (UniProt P22629)
Test: compounds binding control protein streptavidin – biophysical, small-molecule microarray, 635/667 nm fluorescence, artefact control for SMM compound annotation, primary screen (AID 1147);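 note: signal reflects streptavidin binding to arrayed compounds as a control protein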
Conditions: higher = more signal

Streptavidin (Streptomyces avidinii), sequence (P22629 whole entry, looked up): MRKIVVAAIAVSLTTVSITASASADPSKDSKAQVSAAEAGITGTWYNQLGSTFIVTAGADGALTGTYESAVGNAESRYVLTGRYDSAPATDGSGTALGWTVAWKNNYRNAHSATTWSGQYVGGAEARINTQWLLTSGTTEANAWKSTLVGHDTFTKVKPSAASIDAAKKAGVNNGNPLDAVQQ

Q: With COc1cc(CO)cc(I)c1O[C@H]1C=C(C(=O)NCCO)C[C@@H](N(CC2CCCCC2)C(=O)c2cc3ccccc3oc2=O)[C@@H]1O as the compound, how does the composite z-score read?
A: 0.745

Q: How did the composite z-score turn out when C=C(CCCC)/C(=C/C[C@@H](OC(=O)c1ccncc1)c1cccc(OCCO)c1)c1cc(C(=O)OC)ccc1OC was run?
A: 0.788

Q: For C=CCC(OC(C)=O)[C@@H]1[C@@H](N(Cc2ccc(-c3ccccc3)cc2)C(=O)c2ccc(-c3ccccc3)cc2)c2cc(OCCCO)ccc2N1C(=O)Cc1ccc(OC)cc1 (some centres not stated), which composite z-score is on record?
A: 0.573

Q: With CC(=O)NCCCC[C@@H]1NC(=O)[C@H]2C[C@@H](C(=O)NCCCCCCN(C)C)[C@@H](c3ccc(O)cc3)N2C1=O as the compound, how does the composite z-score read?
A: 1.36

Q: Which composite z-score does the source give for Cc1ccc(S[C@]2(C(=O)NC(C)C)CC(=O)N(C3Cc4ccccc4C3)[C@@H]2c2ccc(CO)cc2)cc1 here?
A: -0.37

Q: For Cc1ccc(N2C(=O)c3ccccc3[C@](C)(C(=O)NCC(C)C)[C@@H]2c2ccc(CO)cc2)nc1, which composite z-score is on record?
A: -1.12

Q: How did the composite z-score turn out when [N-]=[N+]=NCc1ccccc1C[C@]1(C(=O)N2CCCCC2)N=C(c2ccc(OCCCO)cc2)O[C@H]1c1ccccc1CN=[N+]=[N-] was run?
A: 0.995

Q: For C=C(CCCC)/C(=C/C[C@H](OC(=O)c1ccncc1)c1cccc(OCCO)c1)c1cc(C(=O)OC)ccc1OC, which composite z-score is on record?
A: 0.396

Q: For O=C(CS)NCCCCCCNC(=O)[C@@H]1C[C@@H]2C(=O)N[C@@H](Cc3ccccc3)C(=O)N2[C@@H]1c1ccc(O)cc1, which composite z-score is on record?
A: 0.226

Q: C=C(CCCC)C(=O)CC[C@@H](OC(=O)c1cccnc1)c1cccc(OCCO)c1 was tested. Which composite z-score did it give?
A: -0.0743

Q: How did the composite z-score turn out when COc1ccc([C@H]2C[C@H]3C(Br)=C[C@]2(OC)C(=O)[C@]32CO2)cc1 was run?
A: -0.0817

Q: For C=C(C(=O)CC[C@H](OC(=O)c1ccccc1-c1ccccc1C(=O)O)c1ccc(CO)o1)C(C)C, which composite z-score is on record?
A: 0.194

Q: With C#CCCCON=C1C[C@@H](O)[C@@H](O)[C@@H]2[C@@H]3C(=O)N(Cc4ccc5c(c4)OCO5)C(=O)[C@@H]3CC[C@H]12 as the compound, how does the composite z-score read?
A: 1.26

Q: COC(=O)c1ccc(C#CC(NP(=O)(c2ccccc2)c2ccccc2)c2ccccc2)cc1 (configuration not stated) was tested. Which composite z-score did it give?
A: 2.13

Q: CCOC(=O)C1=CC[C@@H](c2ccc(-c3ccc(OCc4ccccc4)cc3)c(OC)c2)N(S(=O)(=O)c2ccc(C)cc2)[C@H]1c1ccccc1 was tested. Which composite z-score did it give?
A: 1.67

Q: Which composite z-score does the source give for CC(c1ccccc1)C(O)C1C=CC2C(=O)N(C)C(=O)C2N1N(c1ccccc1)c1ccccc1 (configuration not stated) here?
A: 0.377

Q: With C=C[C@H](OC)[C@@H](OC(=O)Nc1ccc(SC)cc1)c1ccc(O)c(F)c1 as the compound, how does the composite z-score read?
A: -0.174

Q: C=C(CCCC)C(=O)CC[C@@H](OC(C)=O)c1ccccc1OCCO was tested. Which composite z-score did it give?
A: -0.484

Q: With CC(=O)NCCCC[C@@H]1NC(=O)[C@H]2C[C@@H](C(=O)NCCCCCCN(C)C)[C@@H](c3cccc(OCCO)c3)N2C1=O as the compound, how does the composite z-score read?
A: 0.369

Q: How did the composite z-score turn out when CCCC=C(CCC)[C@@H](NS(=O)(=O)c1cccc(C(F)(F)F)c1)c1ccc(C(=O)OC)cc1 was run?
A: 0.0276

Q: Which composite z-score does the source give for O=C(NCc1ccccc1)[C@@]1(Cc2ccccc2)COC(c2ccc(OCCCO)cc2)=N1 here?
A: 0.191

Q: Which composite z-score does the source give for [N-]=[N+]=NCc1ccccc1[C@H]1OC(c2ccc(OCCCO)cc2)=N[C@@]1(Cc1ccccc1N=[N+]=[N-])C(=O)NCc1ccccc1 here?
A: 0.303

Q: With NC(=O)NCC#Cc1ccc2c(c1)[C@]1(C(=O)N2)[C@H](C(=O)N2CCCCCCC2)[C@H]2C(=O)O[C@H](c3ccccc3)[C@H](c3ccccc3)N2[C@@H]1c1ccccc1OCCO as the compound, how does the composite z-score read?
A: 3.38

Q: With C#CCNC(/C=C/c1ccccc1)CO (configuration not stated) as the compound, how does the composite z-score read?
A: -0.114

Q: How did the composite z-score turn out when O=C1C2C=CC(C(O)C(c3ccccc3)c3ccccc3)N(Nc3ccc([N+](=O)[O-])cc3)C2C(=O)N1c1ccccc1 (configuration not stated) was run?
A: 1.13

Q: How did the composite z-score turn out when C=C(CCCC)/C(=C/C[C@@H](OC(=O)c1ccncc1)c1ccc(CO)o1)c1cnc2ccccc2c1 was run?
A: 1.39

Q: How did the composite z-score turn out when CCc1cccc(NC(=O)O[C@H]2[C@H](OC(=O)Nc3ccccc3)[C@@H](OC(=O)Nc3ccccc3)[C@@H](OC)O[C@@H]2CO)c1 was run?
A: 0.39

Q: Which composite z-score does the source give for C=CC[C@]1(C(=O)N2CCCCC2)N=C(c2ccc(OCCCO)cc2)O[C@H]1c1ccccc1N=[N+]=[N-] here?
A: 1.87

Q: With C#C[C@H](O[Si](C#Cc1ccccc1)(C(C)C)C(C)C)c1ccccc1 as the compound, how does the composite z-score read?
A: -0.636

Q: With CCOC(=O)C1=CC[C@@H](c2ccccc2)N(S(=O)(=O)c2ccc(C)cc2)[C@H]1C as the compound, how does the composite z-score read?
A: 1.85

Q: O=C(N1CCCCC1)[C@@]1(CCS(=O)(=O)c2ccccc2)N=C(c2ccc(OCCCO)cc2)O[C@H]1c1ccccc1 was tested. Which composite z-score did it give?
A: -0.123

Q: For CC(C)(C)OC(=O)CC[C@]1(C(=O)N2CCCCC2)N=C(c2ccc(OCCCO)cc2)O[C@H]1c1ccccc1, which composite z-score is on record?
A: 2.08
